Structures are written as SMILES. Where “and” joins values, the source holds several entries; their conditions need not be identical. Identical values can stand only once. Inconclusive results are not listed. More than one record can exist for a structure, and the calls need not agree. Calls of active or inactive are those of the source. Calls follow the shape of the dose curve; as a rule, active = well fitted curve in the direction sought with a large enough effect; inconclusive = small, poorly fitted or top-dose-only effect, or another doubt; inactive = no such curve, though single readings can be large; an effect the other way counts as inactive or inconclusive.

Test [1] can be described thus: Primary qHTS for inhibitors of nuclear receptor binding SET domain protein 2 (NSD2) in an isogenic RCH-ACV NSD2 p.E1099K mutant (9B) (AID 1645876). A general note: qHTS replaces the single test concentration by a dilution series.
Test [2] can be described thus: Primary qHTS for inhibitors of nuclear receptor binding SET domain protein 2 (NSD2) in an RCH-ACV wild type WT cells (2C) (AID 1645877).
Also: nearly all actives have a fitted effect of over 70% in size.
Potency is read from the fitted curve at half-maximal effect.

As for `O=C(NCCS(=O)(=O)c1ccc(C(F)(F)F)cn1)c1ccc(Cl)cc1`, the Potency entry in test [1] and in test [2] was “inactive” in each case.
`CC(C)c1nn(-c2c(Cl)cccc2Cl)c2nc(Cc3ccc(OCCO)cc3)[nH]c(=O)c12`: the Potency was 45.9 nM (active) and 46.8 nM (active) in test [1]; 25.8 nM (active) and 41.7 nM (active) in test [2].
As for `Nc1nc(NCCNc2ncc(-n3ccnc3)c(-c3ccc(Cl)cc3Cl)n2)ccc1[N+](=O)[O-]`, the Potency is 5.15 µM (active) and inactive in test [1]; 4.59 µM (active) and inactive in test [2].
On to `CC1(O)CC(c2nc(-c3ccc4ccc(-c5ccccc5)nc4c3)c3c(N)nccn23)C1` (stereo not given), for which the Potency in test [1] was 12.9 µM (active); in test [2], 18.3 µM (active).
In the same order, the values of `CNC(=O)c1ccc(-c2cnc3ncc(Cc4ccc5ncccc5c4)n3n2)cc1F` are “inactive” and “inactive”.
`C=CCn1c(=O)c2cnc(Nc3ccc(N4CCN(C)CC4)cc3)nc2n1-c1cccc(C(C)(C)O)n1`: the Potency in test [1] is 290 nM (active) and 372 nM (active); in test [2], 230 nM (active) and 468 nM (active).
`Cc1cc(CN2CCN(c3c(Br)cnc4nc(-c5ccc(N6CCN(C)CC6)cc5)[nH]c34)CC2)no1`: the Potency is 205 nM (active) and 468 nM (active) in test [1]; 145 nM (active) and 296 nM (active) in test [2].
Take `c1nc2nc(Nc3ccc(N4CCOCC4)cc3)nc(NC3CCCCC3)c2[nH]1`: the Potency in test [1] was 632 nM (active) and 662 nM (active); in test [2], 563 nM (active) and 525 nM (active).
For `COc1cc(-c2nn(C3CCC(N4CCN(C(C)=O)CC4)CC3)c3ncnc(N)c23)ccc1NC(=O)c1cc2ccccc2n1C` (stereo not given), the Potency in test [1] was 183 nM (active) and 590 nM (active); in test [2], 258 nM (active) and 1.05 µM (active).
As for `C=CC(=O)Nc1cc2c(Nc3ccc(F)c(Cl)c3)ncnc2cc1OCCCN1CCOCC1`, the Potency in test [1] is 1.68 µM (active) and 2.95 µM (active); in test [2], 1.5 µM (active) and 2.95 µM (active).
For `COc1ccc2c(c1)CC[C@@H](CN(C)CC(=O)O)[C@H]2c1ccccc1`, the Potency entry in test [1] and in test [2] was “inactive” throughout.
For the molecule `Nc1cccc(-c2cc3c(Oc4cccc(O)c4)ncnc3[nH]2)c1`, the Potency is 1.15 µM (active) and 1.05 µM (active) in test [1]; 1.15 µM (active) and 833 nM (active) in test [2].
For `CCCCOc1c(C(=O)c2c(F)cc(C)cc2F)cnc2n[nH]cc12`, the Potency in test [1] was 0.817 µM (active); in test [2] it was 578 nM (active) and 235 nM (active).
Take `C=C1C(=CC=C2CCC[C@]3(C)[C@@H]([C@H](C)C=C[C@H](C)C(C)C)CC[C@@H]23)C[C@@H](O)C[C@@H]1O`: the Potency entry in test [1] and in test [2] was “inactive” in each case.
Regarding `COc1cc2ncn(-c3cc(OCc4ccccc4C(F)(F)F)c(C(N)=O)s3)c2cc1OC`, the Potency in test [1] is 562 nM (active) and 1.05 µM (active); in test [2], 794 nM (active) and 1.18 µM (active).
For the molecule `C[C@@H]1COC(Nc2ccc3ncnc(Nc4ccc(OCc5nccs5)c(Cl)c4)c3c2)=N1`, the Potency in test [1] was 13.2 µM (active); in test [2], 11.8 µM (active).
`O=C(O)c1ccc2cc(-c3ccc(O)c(C45CC6CC(CC(C6)C4)C5)c3)ccc2c1`: the Potency is 0.934 µM (active) in test [1] and 0.59 µM (active) in test [2].
As for `C[C@@H]1CN(CC(=O)Nc2ccc3c(c2)Cc2cccc(-c4cc(=O)cc(N5CCOCC5)o4)c2S3)C[C@H](C)O1`, the values for the Potency in test [1] and in test [2] were 5.9 µM (active) and 4.68 µM (active), respectively.
Turning to `COc1ccc(OC)c(-c2nnc3ccc(-c4ccc(OC)c(O[C@@H]5CCOC5)c4)nn23)c1`, the Potency in test [1] is 3.72 µM (active); in test [2] it was 2.95 µM (active).
The matching figures for `CN1c2cc(O)c(N=NC(N)=O)cc2CC1S(=O)(=O)O` (stereo not given): “inactive” and “inactive”.
Take `NC1(Cc2ccc(Cl)cc2)CCN(c2ncnc3[nH]ccc23)CC1`: the Potency in test [1] is 9.34 µM (active); in test [2], 8.33 µM (active).
`COc1cccc(-c2ccc(NC(=O)C3=C(C(=O)O)CCC3)c(F)c2)c1`: the Potency in test [1] was 5.78 µM (active) and 2.95 µM (active); in test [2], 6.49 µM (active) and 3.72 µM (active).
With `Cn1cncc1[C@@](N)(c1ccc(Cl)cc1)c1ccc2c(c1)c(-c1cccc(Cl)c1)cc(=O)n2C`, the Potency result in test [1] and in test [2] was “inactive” throughout.
For the molecule `CC(O)C1C(=O)N2C(C(=O)O)=C(SC3CNC(C(=O)N(C)C)C3)C(C)C12` (stereo not given), the Potency entry in test [1] and in test [2] was “inactive” throughout.
Turning to `CN(C)Cc1c(C(=O)NCCOc2ccc(C(=O)NO)cc2)oc2ccccc12`, the Potency is 515 nM (active) and 332 nM (active) in test [1]; 515 nM (active) and 296 nM (active) in test [2].

For the origin of these results see PubChem BioAssay (NCATS).
